HCMV antiviral = blocks human cytomegalovirus replication. HFF cells, HCMV-luciferase reporter, 72 h; stronger effect = lower value. activity change, negative = inhibition, % at 57.5 µM. hit rate 4.5% among 410,000. AID 1259415; in the data active means activity change below about -60%; inconclusive means no clear call, values can overlap the other calls; inactive means above about -39%
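HFF cells seeded 16 h at 37C, treated with compounds, infected with luciferase-reporter HCMV at MOI 1 PFU/cell; luciferase read at 72 h post infection, normalized to buffer-only and Salinomycin controls.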
MARV entry inh = inhibitors of Marburg virus binding or cell entry. Marburg virus pseudotyped entry inhibition, cell reporter. Potency, µM (titrated, usually from 37.8 µM), inactives show at the highest dose activity change, negative = inhibition, most hits filed as inhibitors. hit rate 1.8% among 300,000. AID 540276; calls by dose curve; tested in HEK293 cells; further: potency means the concentration at half of the fitted maximal effect
Lassa entry inh = inhibitors of Lassa virus binding or cell entry. Potency, µM (series often up to 37.9 µM), without a hit: at the highest dose activity change, negative = inhibition, usual class: inhibitors. Lassa virus pseudotype entry inhibition, cell reporter. hit rate 1.2% among 300,000; calls by dose curve; tested in HEK293 cells; further: potency means the concentration at half of the fitted maximal effect; nearly all actives have a fitted effect of over 50% in size
FMDV inh = foot and mouth disease virus antiviral activity; hit rate 1.2% among 410,000; FMDV antiviral cell-based qHTS; Potency, µM (highest dose often 57.9 µM), without a hit: top-dose activity change, negative = inhibition, usual class: inhibitors; calls by dose curve; tested in HEK293T cells; further: read-out not given here; potency means the concentration at half of the fitted maximal effect; nearly all actives have a fitted effect of over 45% in size
The depositor's hits bear a star; ? = inconclusive; / = no result given; ! = repeats disagree; [ ] = dose if it differs, or a comment. Only some compounds are listed: those with a hit (about 6.2% of all), similar ones and a draw of the others. On the % scale 0 is the no-effect control and ±100 the full control effect.

SMILES	HCMV antiviral	MARV entry inh	Lassa entry inh	FMDV inh
CCOC(=O)c1ccc(NC(=O)Nc2nc3ccccc3s2)cc1	-35	/	/	0%
CS(=O)(=O)c1ccc(C(=O)NCCN2C(=O)S/C(=C\c3cccnc3)C2=O)cc1[N+](=O)[O-]	-114*	10µM*	21µM*	28µM*
CN1/C(=C\C=[N+](C)c2ccccc2)C(C)(C)c2ccccc21	-95*	?	4.6µM*	/
Cc1ccc(-c2nnn(CC(=O)N(CC(=O)NC3CCCC3)c3cnc4ccccc4c3)n2)o1	-103*	-4%	-6%	-4%
O=C(c1ccccc1Br)N1CCCC(c2nc(-c3cccs3)no2)C1 (configuration not stated)	-89*	/	/	-5%
CN1C(=O)C2(c3ccccc31)N(C)CC(c1ccccc1)C21SC(=S)N(Cc2ccco2)C1=O (configuration not stated)	-62*	?	?	-5%
O=C(O)C(Cc1ccccc1)N1CCS(=O)(=O)CC1 (configuration not stated)	?	19%[46.1 µM]	-11%	-3%
CCN1C(=O)CCN(C2CCCC2)c2nc(Nc3ccc(C(=O)NC4CCN(C)CC4)cc3OC)ncc21	-73*	/	/	19%
O=C(c1ccc(-n2cccc2)cc1)N1CCOCC1	62	18%	1%	19%
CCOc1ccc(N=Nc2ccc(O)c3ncccc23)cc1	-87*	?	-20%[46.1 µM]	14%
CCCCOc1ccc(C(=O)Nc2ccc3oc(-c4cccnc4)nc3c2)cc1	-29	/	-13%[46.1 µM]	?
COc1ccc(NC(=O)c2ccc3c(=O)n(-c4ccc(OC)cc4OC)c(=S)[nH]c3c2)c(OC)c1	-24	-24%	-9%	?
CC1CCCc2cc(OS(=O)(=O)C(F)(F)F)ccc2OC(=O)CC1 (configuration not stated)	-5	/	/	/
COc1c(C)cccc1C(=O)Nc1ccc(N2CCN(C(=O)c3ccccc3C)CC2)cc1	-36	?	?	?
COC(=O)[C@H](Cc1ccccc1)N1C[C@@H](N2CCC[C@H]2C)CS1(=O)=O	6	/	/	/
Cc1nn(Cc2ccc(Cl)cc2Cl)c(C)c1NC(=O)C1C2CCC(O2)C1C(=O)O (configuration not stated)	-64*	-24%[46.1 µM]	5%	?
COc1cc2cc(c1Cl)N(C)C(=O)CC(OC(=O)C(C)N(C)C(C)=O)C1(C)OC1C(C)C1CC(O)(NC(=O)O1)C(OC)C=CC=C(C)C2 (configuration not stated)	-80*	-10%	?	-10%
Cc1ccc2c(c1)c(C)cc[n+]2Cc1ccccc1	-96*	10µM*	?	?
Cc1c(CC(=O)NCCC(=O)O)c(=O)oc2cc3oc4c(c3cc12)CCCC4	-40	/	/	3%
CCC(=O)Nc1ccccc1-c1nc2ccccc2n(C(CC)C(=O)Nc2cccc(Cl)c2)c1=O (configuration not stated)	-108*	-15%[46.1 µM]	-13%[46.1 µM]	?
O=C(NCc1ccccc1Cl)c1ccccc1NC(=O)c1nsc2ccccc12	-37	/	1%[46.1 µM]	23%
CCN(CCNC(=O)C1CCN(Cc2nc(-c3cccc(Cl)c3)oc2C)CC1)c1ccccc1	84	?	?	40µM*
COc1cccc(C(=O)NC(=S)N2CCN(c3ccc(C(F)(F)F)cc3[N+](=O)[O-])CC2)c1	-62*	7%	-15%	0%
O=C(N/N=C/c1cccc2cccnc12)c1ccccc1O	-103*	/	/	1%
Cc1cc(C)cc(N(C)S(=O)(=O)c2nnc(NC(=O)C(C)C)s2)c1	?	?	?	-9%
SMILES	HCMV antiviral	MARV entry inh	Lassa entry inh	FMDV inh
O=C(c1ccc(Cl)cc1)C1CCCN(Cc2ccc3ncccc3c2)C1 (configuration not stated)	-75*	?	/	?
CSCC[C@H](C=O)NC(=O)[C@H](CC(C)C)NC(=O)[C@H](CC(C)C)NC(C)=O	/	/	/	-10%
O=C(COc1ccccc1Cl)NCC1(N2CCOCC2)CCCCC1	-100*	-24%[46.1 µM]	12%[46.1 µM]	-23%
CN(C)CCNC(=O)c1cccc2nc3cccc(F)c3nc12	-99*	?	-9%	-22%
O=C(Nc1nc2c(s1)CCCC2)C1COc2ccccc2O1 (configuration not stated)	-15	?	5.8µM*	-23%
CCn1nc(C)c(CNC(=O)c2cc(COc3ccc(F)cc3Cl)on2)c1C	-85*	/	/	?
COC(=O)[C@@]1(C(C)C)N=C(c2cc(OC)c(OC)c(OC)c2)[C@]2(O1)C(=O)N(C)c1ccc(Br)cc12	-16	/	/	-12%
COc1ccc(NC(=O)C2CCCN(CCCc3ccccc3)C2)cc1OCC(C)C (configuration not stated)	-91*	/	/	-9%
O=C(/C=C/c1ccc(F)cc1)NNC(=O)CCN1CCN(Cc2ccccc2)CC1	-96*	?	?	-21%
C/C(=N\NC(N)=O)C1(C)CCCCC1	-6	16%	5%	-16%
CC(C)C[C@H]1CN(CCCC[C@H]2CNC(=O)C(=O)N2CCC2CCCCC2)C(=O)C(=O)N1CCC1CCCCC1	-108*	/	/	35µM*
N=c1n(CCN2CCCC2)c2ccccc2n1CC(O)c1ccc(Cl)c(Cl)c1 (configuration not stated)	-99*	/	/	?
COc1ccc(CNc2cc([N+](=O)[O-])ccc2OC)cc1	-74*	-3%	-1%	/
CCO[C@H](c1cc(OC)cc([N+](=O)[O-])c1OC)[C@H](C)/C=C\CC(=O)OC	/	1%[14.2 µM]	/	/
c1ccc(Nc2nc(N3CCCCC3)nc(N3CCCCC3)n2)cc1	16	?	-26%	-8%
CN(Cc1cccs1)[C@@H]1CC[C@@]23CCCN2C(=O)CCC[C@H]3[C@H]1Cc1ccccc1	-22	/	/	/
CCC(Cc1ccccc1)NC(=O)c1ccc2nc(N3CCC(C)CC3)sc2c1 (configuration not stated)	24	?	24%[46.1 µM]	?
C=Cc1ccc(C(=O)N2CCc3c(cnc(C)c3CNC(=O)c3ccc4c(c3)OCO4)C2)cc1	/	/	/	-4%
CCOc1ccc2c(c1)OC(c1ccc(C)cc1)(C(F)(F)F)NC2=O (configuration not stated)	-83*	-26%	?	-2%
CCOC(=O)c1cccn1C1C(=O)N(Cc2ccc(C(C)C)cc2)c2ccc(Cl)cc21 (configuration not stated)	-12	/	/	/
OC1(c2cccnc2)CCN(Cc2ccc3c(c2)CN(Cc2cccc(F)c2F)CCO3)CC1	/	/	/	-13%
CC(=O)Nc1ccc(S(=O)(=O)NC2CCSc3ccccc32)cc1 (configuration not stated)	-30	10µM*	?	6%
O=C(CCS(=O)(=O)c1ccc(Cl)cc1)N1CCN(c2ccc(F)cc2)CC1	-4	/	/	-25%
O=C1OCC(CO)(CO)N=C1NNc1ccccc1Cl	-66*	18%	-4%	/
CCOc1ccc(N2C(=O)C3=C(C(c4ccc(Cl)cc4)=NCCN3)C2c2cccnc2)cc1 (configuration not stated)	-31	11µM*	?	-3%
SMILES	HCMV antiviral	MARV entry inh	Lassa entry inh	FMDV inh
COc1ccccc1OCC(=O)NN=C(Cc1ccccc1)Cc1ccccc1	-63*	?	6%	-12%
O=C(Nc1cccc(F)c1)N1C[C@H]2[C@@H](c3ccccc31)[C@H](CO)N2C(=O)c1cccnc1	-4	/	/	/
CCCC1=Nc2cc(C(=O)NCCc3ccccc3)ccc2Sc2ccc(C)cc21	-67*	?	-11%[46.1 µM]	-2%
C/C(=N\NC(=O)COc1ccc(C(C)(C)C)cc1)c1cc2ccccc2o1	-38	10µM*	3.2µM*	-13%
O=C(O)CNS(=O)(=O)c1ccc(Br)s1	19	-21%	4%	-3%
CCc1ccc(-n2nc3ccc(NC(=O)c4cc5ccccc5o4)cc3n2)cc1	8	-6%[46.1 µM]	4%[46.1 µM]	21%
O=C(Nc1ccc(Cc2ccncc2)cc1)C1CCC(N2C(=O)C3C4C=CC(C5CC45)C3C2=O)CC1 (configuration not stated)	-85*	?	?	14µM*
COc1ccc(-c2nc(NC(=O)c3ccc(OCC(=O)Nc4ccc(F)cc4)c(OC)c3)sc2C)cc1	23	?	?	18µM*
CC(C)Cn1c([N+](=O)[O-])nc2c1c(=O)[nH]c(=O)n2C	-103*	?	7.1µM*	28µM*

Compound activity from PubChem.
